Results: PMC7862700, “An all-to-all approach to the identification of sequence-specific readers for epigenetic DNA modifications on cytosine”

Key:
Experiment in all cases: DAPPL (digital affinity profiling via proximity ligation, sequencing); 10 mM Tris-HCl pH 7.5, 50 mM NaCl, 1 mM DTT, 4% glycerol, room temperature, 30 min; GST-TFs on glutathione beads, 16-mer random dsDNA library, 0.1% formaldehyde crosslink after washing; high values mean tight binding
FLI1 = molecular target: T1, FLI1 (Homo sapiens, UniProt Q01543 1-452); settings: protein: recombinant; tags: N-terminal GST; dsDNA, one strand shown
T1 sequence: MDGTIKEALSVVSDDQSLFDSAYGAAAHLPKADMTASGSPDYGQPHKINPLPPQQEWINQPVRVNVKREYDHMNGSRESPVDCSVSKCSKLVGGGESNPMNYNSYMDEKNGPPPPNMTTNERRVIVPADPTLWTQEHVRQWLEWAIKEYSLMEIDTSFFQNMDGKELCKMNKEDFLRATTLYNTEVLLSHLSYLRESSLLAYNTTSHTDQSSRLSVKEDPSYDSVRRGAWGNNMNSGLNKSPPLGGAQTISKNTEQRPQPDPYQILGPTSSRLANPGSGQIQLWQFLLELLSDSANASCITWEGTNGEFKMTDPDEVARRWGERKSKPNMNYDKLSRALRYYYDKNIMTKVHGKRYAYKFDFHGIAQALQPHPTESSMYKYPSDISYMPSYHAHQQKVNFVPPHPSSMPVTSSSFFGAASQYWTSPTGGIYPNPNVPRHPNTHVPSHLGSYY
Method in brief: (§1)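 Each value of binding signal is a hexamer's read frequency for a factor divided by the same hexamer's frequency in the tag-only sample. Barcoded, bead-captured GST fusions of human transcription factors made in yeast were pooled with that sample and incubated with 200 nmole of a random double-stranded 16-mer DNA library in Tris/NaCl/DTT/glycerol buffer at room temperature for 30 min. Washing, 0.1% formaldehyde crosslinking, proximity ligation, PCR and Illumina NextSeq500 sequencing followed.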

ELK1 = molecular target: T2, ELK1 (Homo sapiens, UniProt P19419 1-428); settings: protein: recombinant; tags: N-terminal GST; dsDNA, one strand shown
T2 sequence: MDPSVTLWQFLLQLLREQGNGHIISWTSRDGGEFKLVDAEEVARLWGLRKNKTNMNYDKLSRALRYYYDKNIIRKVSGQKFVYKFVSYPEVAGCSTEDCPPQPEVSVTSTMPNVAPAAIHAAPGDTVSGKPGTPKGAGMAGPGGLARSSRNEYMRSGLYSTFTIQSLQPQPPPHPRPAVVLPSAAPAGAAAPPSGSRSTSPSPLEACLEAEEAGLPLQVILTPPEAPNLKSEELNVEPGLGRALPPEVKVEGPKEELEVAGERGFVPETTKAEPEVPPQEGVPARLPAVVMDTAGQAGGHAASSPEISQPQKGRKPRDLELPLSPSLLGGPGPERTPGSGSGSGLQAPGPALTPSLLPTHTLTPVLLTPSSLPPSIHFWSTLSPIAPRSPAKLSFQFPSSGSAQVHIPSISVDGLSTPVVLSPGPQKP
Method in brief: as §1

GABPA = molecular target: T3, GABPA (Homo sapiens, UniProt Q06546 1-454); settings: protein: recombinant; tags: N-terminal GST; dsDNA, one strand shown
T3 sequence: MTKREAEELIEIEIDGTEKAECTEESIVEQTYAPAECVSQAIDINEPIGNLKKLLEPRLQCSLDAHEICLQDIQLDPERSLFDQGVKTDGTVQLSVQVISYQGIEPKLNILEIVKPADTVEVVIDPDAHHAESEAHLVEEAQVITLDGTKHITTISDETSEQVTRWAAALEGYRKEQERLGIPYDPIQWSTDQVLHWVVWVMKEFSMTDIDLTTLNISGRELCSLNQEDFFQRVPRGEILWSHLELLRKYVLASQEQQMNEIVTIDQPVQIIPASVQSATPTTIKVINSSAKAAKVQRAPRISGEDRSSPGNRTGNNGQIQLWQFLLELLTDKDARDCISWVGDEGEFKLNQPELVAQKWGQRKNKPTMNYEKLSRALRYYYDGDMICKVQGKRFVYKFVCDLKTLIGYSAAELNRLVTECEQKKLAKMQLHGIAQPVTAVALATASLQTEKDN
Method in brief: as §1

ERG = molecular target: T4, ERG (Homo sapiens, UniProt P11308 1-479); settings: protein: recombinant; tags: N-terminal GST; dsDNA, one strand shown
T4 sequence: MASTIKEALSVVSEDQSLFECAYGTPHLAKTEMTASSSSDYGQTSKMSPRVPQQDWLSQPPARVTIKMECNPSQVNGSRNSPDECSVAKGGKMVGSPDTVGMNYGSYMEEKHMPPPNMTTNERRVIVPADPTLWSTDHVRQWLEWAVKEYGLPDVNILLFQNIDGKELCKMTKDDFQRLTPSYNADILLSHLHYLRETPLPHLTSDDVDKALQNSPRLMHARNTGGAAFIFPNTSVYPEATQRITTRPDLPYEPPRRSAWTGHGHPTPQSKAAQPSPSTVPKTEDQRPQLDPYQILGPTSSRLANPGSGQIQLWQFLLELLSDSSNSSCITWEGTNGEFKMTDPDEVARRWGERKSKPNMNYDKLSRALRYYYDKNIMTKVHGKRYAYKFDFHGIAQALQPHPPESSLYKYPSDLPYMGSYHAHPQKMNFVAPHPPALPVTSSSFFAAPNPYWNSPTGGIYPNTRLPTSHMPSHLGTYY
Method in brief: as §1

ELF1 = ELF1 (Homo sapiens, UniProt P32519 1-619); settings: protein: recombinant; tags: N-terminal GST; dsDNA, one strand shown
Method in brief: as §1

EHF = molecular target: T5, EHF (Homo sapiens, UniProt Q9NZC4 1-300); settings: protein: recombinant; tags: N-terminal GST; dsDNA, one strand shown
T5 sequence: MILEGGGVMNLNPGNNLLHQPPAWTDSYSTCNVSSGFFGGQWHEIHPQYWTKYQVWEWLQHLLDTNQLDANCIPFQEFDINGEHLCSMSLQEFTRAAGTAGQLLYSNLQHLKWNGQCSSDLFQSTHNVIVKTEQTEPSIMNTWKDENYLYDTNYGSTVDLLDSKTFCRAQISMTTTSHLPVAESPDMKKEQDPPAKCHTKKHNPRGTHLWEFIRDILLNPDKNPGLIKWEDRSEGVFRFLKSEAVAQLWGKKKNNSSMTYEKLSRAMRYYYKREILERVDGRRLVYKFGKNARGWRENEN
Method in brief: as §1

SPI1 = SPI1 (Homo sapiens, UniProt P17947 1-270); settings: protein: recombinant; tags: N-terminal GST; dsDNA, one strand shown
Method in brief: as §1

SPIB = SPIB (Homo sapiens, UniProt Q01892 1-262); settings: protein: recombinant; tags: N-terminal GST; dsDNA, one strand shown
Method in brief: as §1

ELK3 = molecular target: T6, ELK3 (Homo sapiens, UniProt P41970 1-407); settings: protein: recombinant; tags: N-terminal GST; dsDNA, one strand shown
T6 sequence: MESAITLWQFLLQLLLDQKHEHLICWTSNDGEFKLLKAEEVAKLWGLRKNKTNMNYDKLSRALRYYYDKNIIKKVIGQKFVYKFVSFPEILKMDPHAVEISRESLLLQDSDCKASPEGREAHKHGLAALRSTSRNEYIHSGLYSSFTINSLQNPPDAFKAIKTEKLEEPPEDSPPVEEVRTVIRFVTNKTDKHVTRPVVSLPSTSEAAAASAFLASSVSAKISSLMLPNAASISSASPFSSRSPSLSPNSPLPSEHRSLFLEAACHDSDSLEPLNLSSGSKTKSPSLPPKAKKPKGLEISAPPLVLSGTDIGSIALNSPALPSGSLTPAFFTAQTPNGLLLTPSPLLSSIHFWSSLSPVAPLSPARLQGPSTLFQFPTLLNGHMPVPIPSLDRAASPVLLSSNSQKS
Method in brief: as §1

FEV = molecular target: T7, FEV (Homo sapiens, UniProt Q99581 1-238); settings: protein: recombinant; tags: N-terminal GST; dsDNA, one strand shown
T7 sequence: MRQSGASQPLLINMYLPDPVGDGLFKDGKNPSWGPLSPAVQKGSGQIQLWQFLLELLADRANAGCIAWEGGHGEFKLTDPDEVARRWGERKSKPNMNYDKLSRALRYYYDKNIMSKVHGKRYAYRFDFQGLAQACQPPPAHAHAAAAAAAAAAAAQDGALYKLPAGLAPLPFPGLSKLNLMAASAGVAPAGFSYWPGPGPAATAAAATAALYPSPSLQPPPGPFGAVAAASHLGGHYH
Method in brief: as §1

ETV5 = ETV5 (Homo sapiens, UniProt P41161 1-510); settings: protein: recombinant; tags: N-terminal GST; dsDNA, one strand shown
Method in brief: as §1

HSF1 = HSF1 (Homo sapiens, UniProt Q00613 1-529); settings: protein: recombinant; tags: N-terminal GST; chain copies: 3; dsDNA, one strand shown
Method in brief: as §1

SPIC = molecular target: T8, SPIC (Homo sapiens, UniProt Q8N5J4 1-248); settings: protein: recombinant; tags: N-terminal GST; dsDNA, one strand shown
T8 sequence: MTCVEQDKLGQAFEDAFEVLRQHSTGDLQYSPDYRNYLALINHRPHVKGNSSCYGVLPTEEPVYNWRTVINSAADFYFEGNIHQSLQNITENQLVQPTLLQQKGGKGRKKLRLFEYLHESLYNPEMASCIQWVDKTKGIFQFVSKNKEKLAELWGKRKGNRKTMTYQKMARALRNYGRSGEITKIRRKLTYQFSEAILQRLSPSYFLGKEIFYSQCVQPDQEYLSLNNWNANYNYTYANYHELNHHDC
Method in brief: as §1

ELF4 = ELF4 (Homo sapiens, UniProt Q99607 1-663); settings: protein: recombinant; tags: N-terminal GST; dsDNA, one strand shown
Method in brief: as §1

ELK4 = molecular target: T9, ELK4 (Homo sapiens, UniProt P28324-2 1-405); settings: protein: recombinant; tags: N-terminal GST; dsDNA, one strand shown
T9 sequence: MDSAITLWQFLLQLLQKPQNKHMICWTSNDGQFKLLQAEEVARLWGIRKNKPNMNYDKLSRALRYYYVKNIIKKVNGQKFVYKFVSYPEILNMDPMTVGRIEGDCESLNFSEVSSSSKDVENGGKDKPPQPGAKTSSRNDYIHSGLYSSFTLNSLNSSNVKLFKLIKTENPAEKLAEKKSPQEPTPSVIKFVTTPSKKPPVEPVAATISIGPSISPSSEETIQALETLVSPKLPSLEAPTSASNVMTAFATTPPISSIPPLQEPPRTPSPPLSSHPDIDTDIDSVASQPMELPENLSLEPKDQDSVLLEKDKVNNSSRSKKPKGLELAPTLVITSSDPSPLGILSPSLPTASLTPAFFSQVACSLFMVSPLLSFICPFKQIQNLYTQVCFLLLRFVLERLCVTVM
Method in brief: as §1

ETV2 = molecular target: T10, ETV2 (Homo sapiens, UniProt O00321 1-342); settings: protein: recombinant; tags: N-terminal GST; dsDNA, one strand shown
T10 sequence: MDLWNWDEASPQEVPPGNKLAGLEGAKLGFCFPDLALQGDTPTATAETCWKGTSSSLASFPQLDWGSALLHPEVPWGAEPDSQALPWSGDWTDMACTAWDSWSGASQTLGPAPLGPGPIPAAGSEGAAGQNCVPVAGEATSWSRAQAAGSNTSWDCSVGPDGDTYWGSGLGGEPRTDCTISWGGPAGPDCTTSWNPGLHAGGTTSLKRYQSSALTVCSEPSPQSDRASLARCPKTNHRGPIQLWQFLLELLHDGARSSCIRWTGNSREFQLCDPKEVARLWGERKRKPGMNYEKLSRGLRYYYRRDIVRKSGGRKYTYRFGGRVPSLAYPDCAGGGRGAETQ
Method in brief: as §1

ELF3 = molecular target: T11, ELF3 (Homo sapiens, UniProt P78545 1-371); settings: protein: recombinant; tags: N-terminal GST; dsDNA, one strand shown
T11 sequence: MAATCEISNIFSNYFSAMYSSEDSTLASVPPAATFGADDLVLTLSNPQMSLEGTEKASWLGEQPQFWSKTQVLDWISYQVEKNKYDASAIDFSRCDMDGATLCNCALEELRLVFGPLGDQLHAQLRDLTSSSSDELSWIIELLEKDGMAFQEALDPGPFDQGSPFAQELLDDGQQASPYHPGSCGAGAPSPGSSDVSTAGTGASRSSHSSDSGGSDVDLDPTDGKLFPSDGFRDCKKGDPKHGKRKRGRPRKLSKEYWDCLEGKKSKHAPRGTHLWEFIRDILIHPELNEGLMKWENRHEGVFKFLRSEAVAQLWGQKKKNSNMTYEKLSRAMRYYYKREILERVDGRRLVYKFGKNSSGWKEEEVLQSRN
Method in brief: as §1

CRX = CRX (Homo sapiens, UniProt O43186 1-299); settings: protein: recombinant; tags: N-terminal GST; dsDNA, one strand shown
Method in brief: as §1

ETV1 = ETV1 (Homo sapiens, UniProt P50549 1-477); settings: protein: recombinant; tags: N-terminal GST; dsDNA, one strand shown
Method in brief: as §1

ETV1, sequence (P50549 whole entry): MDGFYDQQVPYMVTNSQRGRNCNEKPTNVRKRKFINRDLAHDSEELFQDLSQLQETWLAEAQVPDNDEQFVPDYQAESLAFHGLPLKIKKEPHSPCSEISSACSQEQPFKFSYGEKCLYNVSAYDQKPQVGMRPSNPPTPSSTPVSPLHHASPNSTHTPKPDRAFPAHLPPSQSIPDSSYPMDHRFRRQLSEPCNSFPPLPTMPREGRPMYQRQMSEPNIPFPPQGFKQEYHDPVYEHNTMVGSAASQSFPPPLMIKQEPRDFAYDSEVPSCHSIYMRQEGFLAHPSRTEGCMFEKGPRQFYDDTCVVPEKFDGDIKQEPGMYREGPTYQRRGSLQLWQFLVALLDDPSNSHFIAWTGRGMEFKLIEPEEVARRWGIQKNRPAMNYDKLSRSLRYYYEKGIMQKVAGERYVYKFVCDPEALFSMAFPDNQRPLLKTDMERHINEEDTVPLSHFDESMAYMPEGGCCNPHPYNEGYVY
CRX, sequence (O43186 whole entry): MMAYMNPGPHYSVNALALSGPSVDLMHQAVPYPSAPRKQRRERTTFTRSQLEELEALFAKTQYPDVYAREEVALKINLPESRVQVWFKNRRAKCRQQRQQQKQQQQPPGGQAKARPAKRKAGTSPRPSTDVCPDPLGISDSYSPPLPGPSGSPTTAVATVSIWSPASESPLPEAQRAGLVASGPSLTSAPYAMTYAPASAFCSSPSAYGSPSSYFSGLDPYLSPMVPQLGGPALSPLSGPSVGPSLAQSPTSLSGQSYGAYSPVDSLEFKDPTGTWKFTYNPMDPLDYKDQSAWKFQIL
ELF4, sequence (Q99607 whole entry): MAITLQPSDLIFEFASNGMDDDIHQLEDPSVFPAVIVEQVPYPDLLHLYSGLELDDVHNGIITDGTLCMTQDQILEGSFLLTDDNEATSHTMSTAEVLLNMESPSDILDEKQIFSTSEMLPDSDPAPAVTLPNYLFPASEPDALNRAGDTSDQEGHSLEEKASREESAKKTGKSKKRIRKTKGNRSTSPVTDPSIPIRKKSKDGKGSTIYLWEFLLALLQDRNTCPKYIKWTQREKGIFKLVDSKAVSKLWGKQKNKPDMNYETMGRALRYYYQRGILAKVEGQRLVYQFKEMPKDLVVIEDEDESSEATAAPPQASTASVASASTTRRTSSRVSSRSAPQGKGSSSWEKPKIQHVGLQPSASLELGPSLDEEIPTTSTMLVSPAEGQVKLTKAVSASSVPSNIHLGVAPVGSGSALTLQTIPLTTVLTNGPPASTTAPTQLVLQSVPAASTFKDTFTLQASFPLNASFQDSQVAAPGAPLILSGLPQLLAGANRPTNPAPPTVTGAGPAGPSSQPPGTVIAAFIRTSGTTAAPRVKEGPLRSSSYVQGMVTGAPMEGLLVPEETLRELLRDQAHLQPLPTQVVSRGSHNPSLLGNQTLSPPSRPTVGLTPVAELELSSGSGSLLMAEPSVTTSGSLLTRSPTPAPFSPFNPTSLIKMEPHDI
HSF1, sequence (Q00613 whole entry): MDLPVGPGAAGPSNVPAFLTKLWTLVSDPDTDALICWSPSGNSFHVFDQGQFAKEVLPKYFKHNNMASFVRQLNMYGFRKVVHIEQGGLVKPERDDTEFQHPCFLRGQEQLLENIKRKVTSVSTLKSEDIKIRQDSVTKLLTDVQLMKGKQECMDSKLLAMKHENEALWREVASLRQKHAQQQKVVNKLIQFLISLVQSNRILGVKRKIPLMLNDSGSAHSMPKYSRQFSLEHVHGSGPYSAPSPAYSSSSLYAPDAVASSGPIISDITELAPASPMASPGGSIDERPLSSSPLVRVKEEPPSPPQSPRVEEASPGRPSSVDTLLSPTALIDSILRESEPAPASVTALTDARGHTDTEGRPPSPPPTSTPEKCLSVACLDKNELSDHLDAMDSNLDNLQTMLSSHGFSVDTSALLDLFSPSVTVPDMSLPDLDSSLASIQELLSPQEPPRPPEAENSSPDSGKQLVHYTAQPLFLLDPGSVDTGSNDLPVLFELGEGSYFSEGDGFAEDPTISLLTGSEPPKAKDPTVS
ETV5, sequence (P41161 whole entry): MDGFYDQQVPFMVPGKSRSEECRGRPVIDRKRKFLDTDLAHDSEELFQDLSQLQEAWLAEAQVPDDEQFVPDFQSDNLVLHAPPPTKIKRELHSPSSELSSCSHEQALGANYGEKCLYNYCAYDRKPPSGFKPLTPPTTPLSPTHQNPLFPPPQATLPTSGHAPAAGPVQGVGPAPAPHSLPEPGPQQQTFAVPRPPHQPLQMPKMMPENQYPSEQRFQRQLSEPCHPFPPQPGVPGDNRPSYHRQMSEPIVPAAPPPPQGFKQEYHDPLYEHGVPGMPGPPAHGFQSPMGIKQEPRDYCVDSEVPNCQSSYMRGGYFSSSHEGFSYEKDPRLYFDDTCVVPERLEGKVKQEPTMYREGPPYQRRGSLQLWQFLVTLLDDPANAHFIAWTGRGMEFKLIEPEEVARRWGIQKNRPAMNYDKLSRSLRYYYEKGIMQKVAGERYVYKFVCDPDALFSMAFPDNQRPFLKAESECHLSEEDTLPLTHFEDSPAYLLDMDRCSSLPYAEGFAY
SPIB, sequence (Q01892 whole entry): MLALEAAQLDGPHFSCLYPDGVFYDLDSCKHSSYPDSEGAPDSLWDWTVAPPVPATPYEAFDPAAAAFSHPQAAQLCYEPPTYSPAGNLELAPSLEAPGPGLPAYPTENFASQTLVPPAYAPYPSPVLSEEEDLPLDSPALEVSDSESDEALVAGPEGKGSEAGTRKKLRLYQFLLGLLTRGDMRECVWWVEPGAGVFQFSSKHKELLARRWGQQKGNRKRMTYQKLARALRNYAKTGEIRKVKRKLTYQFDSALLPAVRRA
ELF1, sequence (P32519 whole entry): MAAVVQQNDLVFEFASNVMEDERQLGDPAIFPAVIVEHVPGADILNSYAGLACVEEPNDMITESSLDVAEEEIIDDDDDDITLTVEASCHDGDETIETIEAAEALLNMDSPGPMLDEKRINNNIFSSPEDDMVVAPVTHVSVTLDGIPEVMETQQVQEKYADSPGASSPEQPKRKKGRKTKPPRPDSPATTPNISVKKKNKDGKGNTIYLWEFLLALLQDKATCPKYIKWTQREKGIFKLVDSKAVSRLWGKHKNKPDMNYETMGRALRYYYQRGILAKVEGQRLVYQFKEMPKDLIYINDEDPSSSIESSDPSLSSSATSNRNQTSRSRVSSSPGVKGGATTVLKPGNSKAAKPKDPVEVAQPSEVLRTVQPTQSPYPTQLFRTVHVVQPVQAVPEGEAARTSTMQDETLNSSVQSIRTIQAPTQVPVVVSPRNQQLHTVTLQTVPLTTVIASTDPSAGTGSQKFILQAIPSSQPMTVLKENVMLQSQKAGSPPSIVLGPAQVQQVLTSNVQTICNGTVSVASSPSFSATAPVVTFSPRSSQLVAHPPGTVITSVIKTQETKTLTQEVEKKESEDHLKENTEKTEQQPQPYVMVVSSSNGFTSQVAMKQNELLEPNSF

GCTGAT
binding signal (FLI1): 1.11 fold enrichment (6-mer frequency, TF over GST control) | binding signal (ELK1): 1.1 fold enrichment (6-mer frequency, TF over GST control) | binding signal (GABPA): 1.18 fold enrichment (6-mer frequency, TF over GST control) | binding signal (ERG): 1.1 fold enrichment (6-mer frequency, TF over GST control) | binding signal (ELF1): 1.22 fold enrichment (6-mer frequency, TF over GST control) | binding signal (EHF): 1.33 fold enrichment (6-mer frequency, TF over GST control) | binding signal (SPI1): 1.08 fold enrichment (6-mer frequency, TF over GST control) | binding signal (SPIB): 1.11 fold enrichment (6-mer frequency, TF over GST control) | binding signal (ELK3): 1.33 fold enrichment (6-mer frequency, TF over GST control) | binding signal (FEV): 1.07 fold enrichment (6-mer frequency, TF over GST control) | binding signal (ETV5): 1.11 fold enrichment (6-mer frequency, TF over GST control) | binding signal (HSF1): 1.16 fold enrichment (6-mer frequency, TF over GST control) | binding signal (SPIC): 1.19 fold enrichment (6-mer frequency, TF over GST control) | binding signal (ELF4): 1.19 fold enrichment (6-mer frequency, TF over GST control) | binding signal (ELK4): 1.25 fold enrichment (6-mer frequency, TF over GST control) | binding signal (ETV2): 1.08 fold enrichment (6-mer frequency, TF over GST control) | binding signal (ELF3): 1.16 fold enrichment (6-mer frequency, TF over GST control) | binding signal (CRX): 1.39 fold enrichment (6-mer frequency, TF over GST control) | binding signal (ETV1): 1.2 fold enrichment (6-mer frequency, TF over GST control)
